A short description of the assay: In vitro enzyme assay to detect hydrolysis of chlorophenol red-beta-D-[…] directly proportional to the number of Toxoplasma stably expressing beta-galactosidase. It counts as functional, organism-based, Toxoplasma gondii. Set-up: scale not given: in the data most compounds retested in dose-response had high values.

The whole screen tested about 85,000 compounds, of which about 440 (0.52%) showed an effect of 50% or more. What follows is part of a selection rich in strong results, with near analogues and random picks from the rest.

Regarding `O=C(NCc1nccs1)c1csc(NC2CC2)n1`, for the setting “50 µM”, the “Percent Effect” value is 6.462%.

For the compound `CCC(C)NCCOC` (centres undefined), the “Percent Effect” value (50 µM) is recorded as -11.32%.

Turning to `O=C(NCc1cccc(Cl)c1)c1cnns1`, for the setting “50 µM”, the “Percent Effect” value is -15.41%.

Consider `NC(=O)CCC(=O)c1ccc2c(c1)OCCO2`, for which the “Percent Effect” value (50 µM) was -23.48%.

On to `COc1ccc(C(=O)NCc2cnn(C)c2C)o1`, for which the “Percent Effect” value (50 µM) is listed as -4.523%.

Take `COCCNC(=O)c1cn(CC2CCCNC2)nn1` (centres undefined): under “50 µM”, the “Percent Effect” value is listed as -4.648%.

`CCN(Cc1cccc(F)c1)C1CCS(=O)(=O)C1` (centres undefined): the “Percent Effect” value (50 µM) amounted to -4.951%.

`CNC(=O)NC(=O)CCN1CCCCC1`: the “Percent Effect” value (50 µM) is recorded as -8.963%.

As for `Cc1cccc(C(=O)Nc2c(C(=O)N(C)C)nn(C)c2C)c1`, the “Percent Effect” value (10 µM) is 18.52%.

Regarding `Cc1noc(NC(=O)c2ccc(OC(F)(F)F)cc2)n1`, for the setting “10 µM”, the “Percent Effect” value is given as 62.71%.

Take `COC(=O)c1ccc(NC(C)=O)cc1`: the “Percent Effect” value (50 µM) was found to be 6.6%.

In the case of `OCCNCCNCc1ccc(-c2ccccc2Cl)o1`, the “Percent Effect” value (50 µM) was determined as 33.01%.

With `CC(=O)Nc1ncc(S(=O)(=O)N2CCCC(C)C2)s1` (centres undefined), the “Percent Effect” value (10 µM) is listed as -8.14%.

`O=C(c1cnccn1)N1CCc2ncc(CN3CCOCC3)n2CC1`: the “Percent Effect” value (10 µM) was -7.352%.

With `O=C(O)C(F)(F)F.O=C([C@@H]1CCO[C@@H]2CCN(CC3CCOCC3)C[C@H]21)N1CCCO1`, the “Percent Effect” value (10 µM) is reported as -19.56%.

Regarding `CC(=O)Nc1nc(C(=O)Nc2nccs2)cs1`, the “Percent Effect” value (50 µM) is 1.313%.

For the compound `CCc1ccc(C(=O)N2CCN(CCS(C)(=O)=O)CC2)o1`, the “Percent Effect” value (10 µM) is on record as -13.13%.

Consider `Nc1nc2c(c(NCc3ccncc3)n1)CCCC2`, for which, for the setting “10 µM”, the “Percent Effect” value turned out to be 12.09%.

On to `Fc1ccc(CN2CCCC2Cn2cncn2)c2ncccc12` (centres undefined), for which the “Percent Effect” value (10 µM) is on record as -4.806%.

With `CC(C)(C)c1ccc(-n2ncc3c2CCCC3N)cc1` (centres undefined), the “Percent Effect” value (10 µM) was 50.93%.

As for `CC(=O)Nc1nc(-c2ccccc2)c[nH]1`, the “Percent Effect” value (10 µM) is on record as -10.01%.

`CC(O)CN1CCN(C(=O)CN(C)C2CC2)CC1` (centres undefined): the “Percent Effect” value (50 µM) was 3.925%.

As to `OC1CCCN(CCOc2ccccc2)C1` (centres undefined), the “Percent Effect” value (50 µM) is given as 1.087%.

As for `NCc1ccc(-n2cc(Cl)cn2)cc1`, under “50 µM”, the “Percent Effect” value stood at -34.41%.

`Nc1cc(N2CCC(c3cc(Cc4ccccc4)n[nH]3)CC2)ccn1`: the “Percent Effect” value (10 µM) was 67.3%.

Regarding `NS(=O)(=O)CCNC(=O)c1ccc(-c2cccs2)s1`, the “Percent Effect” value (50 µM) was 1.485%.

Take `CC(=O)c1csc(C(=O)N2CCCC2C(C)(C)O)c1` (centres undefined): the “Percent Effect” value (50 µM) is given as -8.417%.

Turning to `COc1c(CNC2(c3noc(C)n3)CCC2)c(C(C)C)nn1C.Cl`, the “Percent Effect” value (10 µM) stood at 11.38%.

Take `CC1(c2ccccc2)CCCN(Cc2cncn2C2CCCC2)C1` (centres undefined): the “Percent Effect” value (10 µM) came out at 64.76%.

In the case of `CCc1cc(N[C@@H]2C[C@H]3CC[C@@H]2C3)n2nccc2n1`, the “Percent Effect” value (10 µM) is given as 9.168%.

On to `Cc1cc(F)cc(S(=O)(=O)NCCN)c1`, for which, where the note is “50 µM”, the “Percent Effect” value is recorded as -4.306%.

As for `Cn1nnc2c1C(COCC1CC1)CN(C(=O)Cc1ccsc1)C2` (centres undefined), the “Percent Effect” value (10 µM) is reported as -4.213%.

For `CC(C)CC(C)CN1CCN(CCS(C)(=O)=O)CC1` (centres undefined), the “Percent Effect” value (50 µM) is on record as -18.72%.

Turning to `CNC(=O)CSCc1ccc2ccccc2n1`, under “50 µM”, the “Percent Effect” value is listed as 15.55%.

For `Cc1cc(F)cc(NC(=O)NC[C@@H]2CCCN2)c1`, the “Percent Effect” value (50 µM) is given as 21.68%.

For the compound `CCCNC(=O)CCn1nc(C)cc1C`, where the note is “50 µM”, the “Percent Effect” value is recorded as 59.42%.

With `CCN1CCc2nc(NC(=O)c3cc(Br)c[nH]3)sc2C1`, under “50 µM”, the “Percent Effect” value was -7.995%.

Regarding `Cc1ccc(CN(CCCn2ccnc2)Cc2cc(F)ccc2F)s1.O=C(O)CC(O)(CC(=O)O)C(=O)O`, the “Percent Effect” value (10 µM) came to 64.14%.

Regarding `Cc1nc(-c2ccc(F)cc2)cc(C2CCNCC2)n1`, for the setting “10 µM”, the “Percent Effect” value is listed as 1.268%.

For the compound `CNC(=O)c1cccc(NC(C)C(=O)NCC(C)C)c1` (centres undefined), the “Percent Effect” value (50 µM) is given as -5.14%.

Turning to `CS(=O)(=O)CCn1ccnc1-c1ccc(Cl)s1`, the “Percent Effect” value (50 µM) was found to be -2.415%.

Take `O=C(Nc1ccc2c(c1)OCO2)N1CCOCC1`: the “Percent Effect” value (50 µM) is on record as -3.838%.

As for `NCc1nc(-c2ccccn2)no1`, the “Percent Effect” value (50 µM) is reported as -15.18%.

As to `CN(C)c1cc(CNC(=O)c2nccnc2N)ccn1`, for the setting “50 µM”, the “Percent Effect” value stood at 58.76%.

In the case of `Cc1ccc(Br)c(NCC(=O)N2CCOCC2)c1`, the “Percent Effect” value (50 µM) is recorded as 6.776%.

On to `COC1CCN(C(=O)c2cccc(F)c2C)C1` (centres undefined), for which the “Percent Effect” value (50 µM) was found to be 32.95%.

In the case of `O=C(CN1C(=O)CC2(CCCCC2)C1=O)NC1CC1`, the “Percent Effect” value (50 µM) was determined as -7.096%.

Consider `c1cnc(-c2nn3c(CN4CCCCCC4)nnc3s2)cn1`, for which the “Percent Effect” value (10 µM) amounted to 65.52%.

`O=C(NCCCN1CCOCC1)c1ccc(-n2ccc3ccccc32)s1`: where the note is “10 µM”, the “Percent Effect” value was 19.43%.

For the compound `CC(C)(C)OC(=O)CNC1CCOCC1`, the “Percent Effect” value (50 µM) is recorded as -4.673%.

Turning to `NC1CN(S(=O)(=O)c2ccc3c(c2)OCCO3)C1`, where the note is “50 µM”, the “Percent Effect” value stood at 61.03%.

For the compound `CC(CN)C(=O)Nc1cn[nH]c1` (centres undefined), the “Percent Effect” value (50 µM) is listed as 55.25%.

For `CC(Cn1ccnc1)NC(=O)NCc1ccc2c(c1)OCCO2` (centres undefined), where the note is “10 µM”, the “Percent Effect” value is given as -19.42%.

Take `C[C@@H]1CN(C(=O)c2ccccc2C#N)C[C@]1(C)O`: for the setting “50 µM”, the “Percent Effect” value is reported as 10.95%.

Consider `Cc1cc(C(=O)Nc2ccc(OCC(N)=O)cc2)on1`, for which the “Percent Effect” value (50 µM) is listed as 12.73%.

On to `Cn1cc(CN(C(=O)c2ccc(N)nc2)C2CC2)cn1`, for which the “Percent Effect” value (50 µM) stood at 96.08%.

Take `COc1ccc2oc(CNC(C)(CO)CO)cc2c1`: under “50 µM”, the “Percent Effect” value is recorded as 4.082%.

Consider `CCN1CCC(CNC(=O)c2nc(C)c[nH]2)CC1`, for which, for the setting “50 µM”, the “Percent Effect” value came out at -1.833%.

In the case of `NCC1CCCN(c2ncccn2)C1` (centres undefined), the “Percent Effect” value (50 µM) is 3.495%.

In the case of `CN(CC1CCOC1)C(=O)c1cc(F)ccc1F` (centres undefined), under “50 µM”, the “Percent Effect” value is recorded as 12.99%.

Consider `COc1ccc(C(C)N(C)Cc2c(C(C)C)[nH]c3ncccc23)cc1` (centres undefined), for which, where the note is “10 µM”, the “Percent Effect” value stood at -0.3537%.

Regarding `CNCC1CCN(C(=O)Nc2ccccc2)CC1`, the “Percent Effect” value (50 µM) came out at -5.234%.

Regarding `O=C(NCCOCCO)c1cn2ccsc2n1`, the “Percent Effect” value (50 µM) stood at 19.68%.

As to `Cc1cc2[nH]c(=O)c(=O)[nH]c2cc1S(=O)(=O)NC1CCCCC1`, the “Percent Effect” value (10 µM) is listed as 9.258%.

Consider `CCC(C)N(C)CCC(=O)Nc1ccc(C(N)=O)cc1` (centres undefined), for which the “Percent Effect” value (50 µM) turned out to be -26.89%.

As to `O=C(NCCCn1cccn1)N1CCSCC1`, the “Percent Effect” value (50 µM) stood at 12.95%.

For `Cc1cc(C(=O)N(C)Cc2cccs2)nc(N2CCCC2)n1`, the “Percent Effect” value (10 µM) is 6.801%.

`OC1(C2CCCCC2)CCNCC1`: the “Percent Effect” value (50 µM) is listed as 0.8115%.

Consider `CCc1nsc(N2CC(CO)C2)n1`, for which, where the note is “50 µM”, the “Percent Effect” value is 7.559%.

Regarding `N[C@H]1CC[C@@H](n2cc(Br)cn2)CC1`, where the note is “50 µM”, the “Percent Effect” value was 5.491%.

In the case of `O=C(Nc1ccc(Br)cn1)C1CCCNC1` (centres undefined), the “Percent Effect” value (50 µM) is on record as 56.99%.

Regarding `CCN1CCN(Cc2c(-c3ccco3)[nH]c3ncccc23)CC1`, the “Percent Effect” value (10 µM) was -25.08%.

Regarding `Cc1ccc(CNC(=O)c2cc(C)n(C)n2)o1`, where the note is “10 µM”, the “Percent Effect” value is on record as 75.49%.

As to `O=C(c1cc(-c2cccs2)cs1)N1CCSCC1`, where the note is “10 µM”, the “Percent Effect” value turned out to be -31.67%.

(Values after ChEMBL document CHEMBL3988442, “University of Dundee, Small-Polar-MMV Screening Library” (2021).)
